# The entries come from a sample that favours hits as a whole.
# TCR act: activators of T cell receptors | primary human leukocytes, anti-CD3, IL-2 HTRF, 48 h | Potency, µM (series often up to 9.22 µM), inactives show top-dose activation of IL-2 secretion, most hits filed as activators | 330,000 tested, under 10 active; further: % of control where 0% means no effect
#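 IL-2 produced over 48 hr by a-CD3 bead-stimulated primary human leukocytes exposed to compounds was detected with a homogeneous time-resolved FRET immunoassay, 665nm acceptor signal after 320nm excitation.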
# RXFP1 antagonist: RXFP1 (human) relaxin receptor antagonism | HEK293-RXFP1, relaxin-stimulated cAMP HTRF, 30 min; hits give low values | activity change, negative = inhibition, % at 57.5 µM | Q9HBX9 | 350,000 tested, 0.59% active | AID 1259400;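 active means activity change of -60% or lower, but not beyond a set lower limit; inconclusive means change between -60% and -40%, or beyond the set limit; inactive means change above -40%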; further: on the % scale 0 is the no-effect control and ±100 the full control effect
# PTHR1 agonist: activates the human parathyroid hormone receptor PTHR1; AID 743266; 410,000 tested, 0.075% active; Q03431; Potency, µM (top dose mostly 115 µM), inactives show top-dose activation, hits mostly activators; HEK293 GP2 PTHR1 cells, GloSensor cAMP luminescence, 1 h; further: potency means the concentration at half of the fitted maximal effect; nearly all actives have a fitted effect of over 55% in size
# Target sequence (Q03431 whole entry, looked up): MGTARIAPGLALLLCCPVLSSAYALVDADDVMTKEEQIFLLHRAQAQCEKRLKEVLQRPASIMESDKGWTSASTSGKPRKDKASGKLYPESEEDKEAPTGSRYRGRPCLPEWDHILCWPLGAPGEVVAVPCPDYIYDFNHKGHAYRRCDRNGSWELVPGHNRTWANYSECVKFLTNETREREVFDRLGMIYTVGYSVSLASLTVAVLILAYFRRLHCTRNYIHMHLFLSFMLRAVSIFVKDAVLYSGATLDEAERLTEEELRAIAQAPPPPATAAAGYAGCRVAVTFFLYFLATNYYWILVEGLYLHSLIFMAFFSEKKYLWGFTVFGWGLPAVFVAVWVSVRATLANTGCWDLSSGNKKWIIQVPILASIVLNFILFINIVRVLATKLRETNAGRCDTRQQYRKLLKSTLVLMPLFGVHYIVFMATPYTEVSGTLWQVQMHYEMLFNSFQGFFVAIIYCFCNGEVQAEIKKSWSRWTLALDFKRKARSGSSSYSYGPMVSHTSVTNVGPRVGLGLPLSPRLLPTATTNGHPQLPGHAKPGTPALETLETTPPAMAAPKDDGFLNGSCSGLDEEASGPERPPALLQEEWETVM
#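 HEK-293-derived GP2 cells expressing PTHR1 and a GloSensor cAMP reporter, 3,000/well, plated overnight, given luciferin plus IBMX (each 0.5 mM as added) for 1 h at 37 °C, then compound for 1 h at 37 °C. Luminescence was read after 15 min at room temperature.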
# RXFP1 agonist: activates the human relaxin receptor RXFP1; 370,000 tested, 0.3% active; Potency, µM (series often up to 57.5 µM), for the others: top-dose activation, actives largely listed as activators; HEK293T-RXFP1 cAMP TR-FRET, 30 min; response scale: percent of porcine relaxin response, buffer zero; further: potency means the concentration at half of the fitted maximal effect; on the % scale 0 is the no-effect control and ±100 the full control effect; nearly all actives have a fitted effect of over 60% in size
#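 HEK293 cells stably expressing RXFP1, treated 30 min at 37C with compounds plus PDE4 inhibitor Ro 20174; cAMP measured by HTRF TR-FRET. Normalized to buffer and 29 nM porcine relaxin; EC50 by Hill fit.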
# NPSR antagonist: blocks cAMP signaling of the human neuropeptide S receptor | Q6W5P4 | CHO-NPSR cells, cAMP TR-FRET, antagonist mode | Potency, µM (doses to about 38.3 µM), for the others: top-dose activity change, negative = inhibition, hits mostly inhibitors | 220,000 tested, 1% active; further: potency means the concentration at half of the fitted maximal effect; on the % scale 0 is the no-effect control and ±100 the full control effect; nearly all actives have a fitted effect of over 50% in size
# TSHR antagonist: antagonists of human thyroid stimulating hormone receptor; TSHR-expressing cells, TSH-stimulated cAMP HTRF, 2 h; hits give low values; activity change, negative = inhibition, % at 11.5 µM; 330,000 tested, 0.2% active; AID 504810;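 active means activity change below a set negative limit, meaning inhibition stronger than a set level, cut at about -70% in these data; inconclusive means activity change between two set negative limits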; further: on the % scale 0 is the no-effect control and ±100 the full control effect
#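 Competitive HTRF cAMP read-out (cryptate anti-cAMP antibody, cAMP-d2; 30 min, room temperature) in freshly harvested TSHR cells. Compounds added before TSH at EC80 (4nM final), followed by 2 hours' incubation at 37 deg C.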
# * marks the source's active call; other numbers are inactive results; i = inactive; ? = inconclusive; · = not tested or not shown; [ ] = remark or other dose. Unless noted, the call rests on the fitted dose curve; in most records, active means well fitted curve in the direction sought with a large enough effect; inconclusive means small, poorly fitted or top-dose-only effect, or another doubt; inactive means no such curve, though single readings can be large; an effect the other way counts as inactive or inconclusive.
SMILES,TCR act,RXFP1 antagonist,PTHR1 agonist,RXFP1 agonist,NPSR antagonist,TSHR antagonist
Cc1nc2c(C(=O)NCc3ccccc3)cnn2c(C)c1Cc1ccc(F)cc1,·,-12,-67%,0%,·,·
CC1CCN(Cc2c(C(=O)N/N=C/c3cc(Cl)ccc3O)nnn2-c2nonc2N)CC1,-2%,-38,-6%,0%,·,-100*
CCOc1ccccc1NC(=O)CCNS(=O)(=O)c1ccc2c(c1)CCN2C(=O)C1CC1,·,·,i,0%,·,·
O=C(O)C1CC=CCC1C(=O)N1CCN(c2nc(-c3ccccc3)c3ccccc3n2)CC1 (centres undefined),-6%,-13,-21%,3%,-9%[46.1 µM],-14
CCc1sc(C(=O)Nc2nc(-c3ccccn3)cs2)cc1C,3%,-69*,-50%,·,·,-8
CCn1c(SCC(=O)NC(=O)NCc2ccco2)nc2sc(C)c(C)c2c1=O,-28%,-69*,i,-3%,-2%[46.1 µM],28
CCCCOc1ccc(-c2c(C(=O)Nc3ccccc3)c(C)[nH]c(=S)c2C#N)cc1,·,28,i,22µM*,10µM*,-8
COc1ccc(S(=O)(=O)Nc2cc3c(cc2NCc2ccccc2)n(C)c(=O)n3C)cc1,·,4,-25%,28µM*,·,·
COc1ccccc1N(CC(=O)NCCSc1ccccc1)S(=O)(=O)c1ccc(C)cc1,·,-4,-43%,5%,·,·
COc1cc2c(cc1OC)C(=O)CC2,·,6,·,·,·,·
COc1ccc(C)cc1NC(=O)c1ccccc1NS(=O)(=O)c1ccc(Cl)s1,3%,-2,-49%,3%,-8%,-76*
O=C(NCc1ccccc1)c1nc(S(=O)(=O)Cc2ccc(F)cc2)ncc1Cl,·,-116*,-42%,0%,·,·
O=C(Nc1ccccc1)Nc1cc(Cl)cc(Cl)c1,4%,-21,-16%[57.5 µM],-1%,?,?
O=C(NNC(=O)c1cc(-c2cccnc2)nc2ccccc12)Nc1ccc(Cl)cc1,2%,-73*,-32%,0%,-41%,10
Cc1sc(N/N=C/c2ccco2)nc1-c1ccccc1,-1%[46.1 µM],-89*,-23%,0%,12%,-13
COc1ccc(C2=C(C)C(N3CCC(C(=O)Nc4ccccc4F)CC3)=NS2(=O)=O)cc1,·,?,i,-2%,·,·
O=C(c1ccccc1)c1cc(Cl)ccc1N1C(=O)C=CC1=O,·,-63*,-27%,0%,?,-9
Cc1cccc(C(=O)Nc2nc3c(s2)CCCC3)c1,·,-87*,-19%,2%,·,·
COc1cccc(-c2ccc(C#N)c(SCC(=O)NCc3ccco3)n2)c1,7%,-5,-88%,35µM*,-37%,-8
Cc1ccc(OCC(=O)N(Cc2ccco2)Cc2ccco2)cc1,·,-22,-4%,3%,·,·
Cc1cccc(NC(=O)c2cc([N+](=O)[O-])ccc2N2CCCCC2)n1,1%,-16,-15%,0%,10µM*,-3
COc1ccccc1OCC(=O)N(Cc1ccco1)Cc1ccccc1F,·,-62*,i,-2%,·,·
CCN(CC)S(=O)(=O)c1ccc2c(c1)N(CC(=O)Nc1cccnc1Cl)C(=O)CO2,3%,8,i,13µM*,-1%,19
O=C1S/C(=C\C=C\c2ccco2)C(=O)N1c1ccccc1,-1%[46.1 µM],?,i,0%,-26%,-14
CC(=O)c1ccc(NC(=O)CSc2nccn2C2CCCC2)cc1,·,-5,-9%,1%,·,·
COc1ccc(-c2cc(-c3ccccc3)c(C#N)c(SCC(=O)O)n2)cc1,-12%,-2,-22%,·,·,·

# Screens from PubChem.
